Our source for the Potency and cell number change values is PubChem BioAssay AID2685 (National Center for Advancing Translational Sciences (NCATS), 2010).

About 2,100 (0.66%) of roughly 320,000 compounds were called active. Roughly 53% stayed inconclusive and do not appear here. The sample holds actives, similar compounds and a random draw of the others, so the mix is not that of the screen. The call rests on the fitted dose curve; in most records, active means well fitted inhibition curve with a large enough effect in the signal ratio, with a control signal flat (not every such curve was filed as active); inconclusive means small, poorly fitted or top-dose-only effect, or effect the other way, or a change in a side signal; inactive means flat fitted curve, though single readings scatter; the % refers to the signal ratio.
Potency means the concentration at half of the fitted maximal effect.

This assay can be described thus: qHTS Assay for Lipid Storage Modulators in Drosophila S3 Cells.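 On cell number change: cells counted by Cell Tracker Red CMTPX staining in the red channel.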 The settings on record: BODIPY lipid droplet fluorescence, 18-24 h, cells fed with added oleic acid; cell number change: measured here: cell count max response; series mostly up to 46.1 µM. An outline of the steps:
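Drosophila S3 cells loaded with oleic acid (400 uM, as added) and compounds at several concentrations; lipid droplets imaged by 488-nm laser-scanning cytometry, 500–530 nm intensity and object ratio to cell channel. Percent activity normalized to 20 uM Triacsin C.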
On the technique in general: In qHTS, concentration-response curves come from the screen itself.
`COc1ccc(NS(=O)(=O)c2ccc(C)c(C(=O)O)c2)cc1`: the Potency was 25.9 µM (active) and the cell number change was -20.6%.

Regarding `COc1ccc(/C=C2\SC(=S)N(CCCC(=O)N3CCN(C)CC3)C2=O)cc1`, the Potency entry was “inactive” and the cell number change was -9.52%.

With `Cc1ccc(C(C[N+](=O)[O-])n2nc(C)cc2C)cc1` (stereo not given), the Potency entry is “inactive” and the cell number change is 28.9%.

As for `Cc1cc(C)n2nc(C(=O)OCC(=O)Nc3ccc(F)cc3F)nc2n1`, the Potency result is “inactive” and the cell number change was 11.7%.

As for `Cc1ccc2oc(C(=O)N3CCC(C(N)=O)(N4CCCCC4)CC3)c(C)c2c1`, the Potency is 18.4 µM (active) and the cell number change is -4.2%.

Take `C=CCOc1c(CNC2CCCC2)cc(Cl)cc1OC`: the Potency result is “inactive” and the cell number change was 36.7%.

With `CC(NC(=O)c1ccccc1F)c1nnc(SCC(=O)NC2=NCCS2)n1C` (stereo not given), the Potency entry is “inactive” and the cell number change was -19.7%.

Take `O=C(O)c1cc2nc3c(c(C(F)(F)F)n2n1)CCCC3`: the Potency result is “inactive” and the cell number change was -17.1%.

Regarding `CCSc1nnc(NC(=O)CSc2nnc(-c3c[nH]c4ccccc34)n2CC)s1`, the Potency entry was “inactive” and the cell number change stood at 11.1%.

For `CN(C)CCCN(Cc1cc2cc3c(cc2[nH]c1=O)OCCO3)C(=O)NC1CCCCC1`, the Potency result was “inactive” and the cell number change was determined as 0.0235%.

As for `COc1ccc([C@@H]2[C@@H]3C(=O)N(C(C)(C)C)C(=O)[C@@H]3[C@]3(CC(C)C)C(=O)N(c4ccc(C(F)(F)F)cc4)C(=O)N23)cc1`, the Potency was 20.6 µM (active) and the cell number change was 18.1%.

In the case of `CC12CN3CCN(CC(C3)C1(O)CN1CCOCC1)C2` (stereo not given), the Potency was 4.61 µM (active) and the cell number change was 0.875%.

For the compound `CCN(CC)CCn1c(=N)n(CCOc2ccccc2)c2ccccc21`, the Potency result was “inactive” and the cell number change was -6.28%.

With `COc1ccc(C(=O)O)cc1S(=O)(=O)Nc1cc(Cl)ccc1N1CCOCC1`, the Potency entry is “inactive” and the cell number change is 11.4%.

As for `O=C(NCCc1ccccc1)C1CCCN(C(=O)Nc2ccc(F)cc2)C1` (stereo not given), the Potency entry is “inactive” and the cell number change was 16.8%.

On to `Cn1nc(C(=O)NNC(=O)C(CCC(N)=O)NS(=O)(=O)c2ccc(Cl)cc2)c2ccccc2c1=O` (stereo not given), for which the Potency entry is “inactive” and the cell number change was 15.9%.

With `CCC(C)(C)n1nnnc1C(c1ccccc1)N1CCN(C2CCCC2)CC1` (stereo not given), the Potency result was “inactive” and the cell number change is -10.2%.

Take `COC(=O)C1=C(C)N=C2SC(C#N)=C(N)N2C1c1cccc(OC)c1` (stereo not given): the Potency result is “inactive” and the cell number change is -6.05%.

For the compound `CC1CC(Nc2ccccc2)=CC(=O)O1` (stereo not given), the Potency entry was “inactive”.

On to `COc1ccccc1NC(=S)NCc1ccc(S(N)(=O)=O)cc1`, for which the Potency result is “inactive” and the cell number change was determined as 6.14%.

As for `CCOC(=O)C1CCN(CC(=O)Nc2c(C(=O)OC)n(C)c3cccc(C)c23)CC1`, the Potency entry is “inactive” and the cell number change is -3.82%.

Consider `CCn1cnc2c(Nc3cc(F)cc(F)c3)nc(C#N)nc21`, for which the Potency is 0.651 µM (active) and the cell number change was -24.3%.

For `C=CCN(C(=O)c1csnn1)C(C(=O)NC1CCCC1)c1ccc(Cl)cc1` (stereo not given), the Potency entry was “inactive” and the cell number change is -41%.

With `CC(C)(C)c1ccc(OC(=O)Cn2c(C(F)(F)F)nc3ccccc32)cc1`, the Potency is 13 µM (active) and the cell number change came to -15.3%.

On to `CS(=O)(=O)c1cccc(C(=O)Nc2ccc(-c3nc4ccccc4[nH]3)cc2)c1`, for which the Potency result was “inactive” and the cell number change is 86.3%.

On to `Cc1ccc(N(Cc2ccccc2)C(=O)c2cccc(S(=O)(=O)N3CCN(C)CC3)c2)cc1`, for which the Potency entry is “inactive” and the cell number change is -1.81%.

Consider `CCC(C)(CC(=O)Nc1nccs1)c1ccccc1` (stereo not given), for which the Potency result is “inactive” and the cell number change was 7.48%.

Take `O=C(NCCc1c[nH]c2ccccc12)C(=O)NCC(c1ccco1)N1CCN(c2ccccc2)CC1` (stereo not given): the Potency entry was “inactive” and the cell number change came to -12.5%.
